HT1080 IDH1KD tx: HT-1080 IDH1 knockdown cell toxicity (counter line); Potency, µM (doses to about 46.1 µM), inactives show at the top dose activity, negative = toxicity, hits mostly cytotoxic; AID 686971; HT-1080 IDH1 knockdown viability, ATP luminescence, 48 h; 360,000 compounds, 2% hits;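 note: potency is the fitted concentration of half-maximal effect; 0% = DMSO wells and -100% = cell-free medium wells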
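% activity derives from luminescence (CellTiter-Glo), normalised to DMSO and no-cell wells. HT-1080-IDH1KD cells, 750/well, had 48 h compound exposure at 37 °C.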
HT1080-NT tox: kills 2HG-producing HT-1080-NT fibrosarcoma cells; HT-1080-NT fibrosarcoma viability, CellTiter-Glo ATP luminescence, 48 h; Potency, µM (highest dose often 46.1 µM), for the others: at the highest dose activity, negative = less viability, most hits filed as cytotoxic; 360,000 compounds, 1.6% hits; AID 686970;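 note: NT is the 2HG producing partner of a matched IDH1 knockdown line; potency is the fitted concentration of half-maximal effect; 0% = DMSO-treated cells and -100% = media-only wells without cells; nearly all actives have a fitted effect of over 55% in size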
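HT-1080-NT; 750 cells/well; 5% FBS RPMI; 48 h compound, 37 degrees C; CellTiter-Glo luminescence; curve fitting and curve-class assignment.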
DT40 TDP1 CPT: DT40-hTDP1 cell growth loss with CPT | 420,000 compounds, 12% hits | chicken DT40 Tdp1-/-;hTDP1 cells + 20 nM CPT, ATP luminescence, 48 h | AID 686979 | Potency, µM (top dose mostly 46.2 µM), for inactives: top-dose activity change, negative = growth inhibition, most hits filed as inhibitors; note: potency is the fitted concentration of half-maximal effect; nearly all actives have a fitted effect of over 55% in size
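Chicken DT40 Tdp1-/- cells stably complemented with human TDP1 were seeded at 400 cells/well in medium containing 20 nM camptothecin, exposed to pin-transferred compounds, and grown at 37 °C for at least 48 hr. Viability was read as ATP luminescence.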
IL1B secr inh: inflammasome signaling inhibition, IL-1 beta readout | activity change, % at 57.5 µM | THP-1 LPS/ATP IL-1B secretion, AlphaLISA, 16 h; hits give low values | 360,000 compounds, 4.7% hits; in the data active = activity change below about -50%; inconclusive = mostly about -30% to -49%
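Secreted IL-1B measured by AlphaLISA bead assay after 16 h compound exposure of THP-1 cells; compounds (final up to 57.5 uM) added 1 h before LPS (250 ng/mL) and ATP (1.25 mM) stimulation; lower signal means less secretion.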
DT40 TDP1 no CPT: qHTS for Inhibitors of human tyrosyl-DNA phosphodiesterase 1 (TDP1): qHTS in cells in absence of CPT; DT40 Tdp1-/- hTDP1 cells, no CPT, ATP luminescence, 48 h; Potency, µM (highest dose often 46.2 µM), for the others: at the top dose activity change, negative = growth inhibition, hits mostly inhibitors; 420,000 compounds, 15% hits; AID 686978, 2013; note: potency is the fitted concentration of half-maximal effect; nearly all actives have a fitted effect of over 55% in size
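Luminescent ATP content (CellTiter-Glo) served as the growth readout. Knockout chicken DT40 cells expressing human TDP1 were exposed to compounds without camptothecin for a minimum 48 hr at 37 °C.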
* = called active by the depositor; i = inactive; ? = inconclusive; · = no result shown. In the library only some 19% were active in any assay of this set; here they are far more common. Unless noted, calls come from the whole dose curve; as a rule, active = well fitted curve in the direction sought with a large enough effect; inconclusive = small, poorly fitted or top-dose-only effect, or another doubt; inactive = no such curve, though single readings can be large; an effect the other way counts as inactive or inconclusive. Unless noted, % is set by controls: 0 for no effect and ±100 for the full control effect.

SMILES	HT1080 IDH1KD tx	HT1080-NT tox	DT40 TDP1 CPT	IL1B secr inh	DT40 TDP1 no CPT
O=C(NCc1ccccn1)c1ccc(NS(=O)(=O)c2ccccc2)cc1	6%	-7%	-9%	i	-2%
CNc1ncnc2c1ncn2[C@H]1CN(C2CCCC2)C[C@@H](CO)O1	0%	11%	1.6µM*	-3	-9%
O=C1N(c2ccccc2)C(c2ccc(Cl)cc2)N2CCCN12 (stereo not drawn)	0%	5%	2%	i	-22%
COc1ccc(CNC(=O)C2CCN(c3nc4ccc(C)cc4[nH]3)CC2)cc1	·	·	?	·	10µM*
OCCN(Cc1ccccc1)CC(O)COc1ccc(-c2ccccc2)cc1 (stereo not drawn)	?	?	29µM*	-76*	?
COc1cc(C#N)ccc1OCC(=O)Nc1cccc(S(=O)(=O)N2CCCC2)c1	0%	-10%	?	0	?
N/C(=N\OC(=O)Cc1ccc([N+](=O)[O-])cc1)c1cccc(Br)c1	10%	-2%	26%	-82*	2%
COc1ccc(CCNC(=O)C(C)Sc2ccc(C)cc2)cc1OC (stereo not drawn)	0%	-3%	3%	-9	?
COc1cc2c(cc1OC)C(COc1cccc(C(F)(F)F)c1)NCC2 (stereo not drawn)	-22%	3%	21µM*	-8	?
Cc1ccc(C=Nc2ccccc2C(N)=O)s1	3.3µM*	5.2µM*	4.1µM*	30	3.7µM*
CC1=C(c2ccc(Cl)cc2)S(=O)(=O)N=C1N1CCC(C(=O)NCCc2ccco2)CC1	·	·	0%	·	?
COc1cc(OC)cc(C(=O)NNC(=O)c2ccccn2)c1	?	-27%	2.9µM*	146	6.5µM*
CCNc1ncc2nc(C)c(=O)n(-c3ccc(OC)cc3)c2n1	·	·	?	·	2.1µM*
Fc1ccc(CCNC(=S)Nc2ccc(F)cc2)cc1	3%	3%	?	2	18µM*
CSc1nc(-c2ccccc2)nn1C(=O)c1ccc(C)cc1	2%	-2%	?	-4	?
CCN(c1ccccc1)S(=O)(=O)c1cccc(C(=O)N(C)CCOc2ccccc2)c1	5%	-2%	15µM*	-17	21µM*
Cc1occc1-c1nnc(SCC(N)=O)n1Cc1ccccc1	-4%	0%	1%	-19	2%
Cc1ccc(S(=O)(=O)Nc2ccccc2CNC2CCCCC2)cc1	27%	12%	-5%	8	-13%
CN1CCN(C(=O)CCc2nnc3ccc(N4CCC5(CC4)OCCO5)nn23)CC1	1%	1%	8%	4	-6%
COc1cccc(C#Cc2ccc3c(c2)O[C@H](CN(C)S(=O)(=O)c2ccccc2F)[C@H](C)CN([C@H](C)CO)S3(=O)=O)c1	0%	12%	-30%	1	?
CC(=O)Nc1ccc(/C=N/NC(=S)NC(C)C)cc1	4%	5%	?	14	-28%
CN1CCN(C(=O)c2ccc3c(c2)N(Cc2ccccc2F)C(=O)c2ccccc2S3=O)CC1 (stereo not drawn)	-5%	-4%	?	-1	-38%
COc1cccc(CNC(=O)c2ccc3c(c2)sc2nc(-c4ccccc4)cn23)c1OC	·	·	9.2µM*	·	5.8µM*
CC(C)n1nnnc1SCC(=O)Nc1ccccc1F	21%	24%	-3%	-2	-7%
COc1ccc(NC(=O)c2cc(-c3cc(Cl)ccc3OC)n[nH]2)c(OC)c1	?	?	23µM*	?	?
SMILES	HT1080 IDH1KD tx	HT1080-NT tox	DT40 TDP1 CPT	IL1B secr inh	DT40 TDP1 no CPT
C=CCn1c(=O)/c(=C\c2ccsc2)s/c1=C(/C#N)C(=O)NCCN1CCOCC1	17%	22%	?	?	?
Cc1ccc(-c2nnn(CC(=O)N(c3cccc(F)c3)C(C(=O)NC3CCCC3)c3ccco3)n2)o1 (stereo not drawn)	2.8µM*	?	21µM*	2	16µM*
CCC(=O)N1CCN(c2ccccc2NC(=O)COc2ccc(C(C)C)cc2)CC1	?	?	?	0	16µM*
COc1cc(C2CC(c3cccs3)=NN2C(=O)CCl)ccc1OC(F)F (stereo not drawn)	2.6µM*	1.6µM*	4.6µM*	-103*	4.1µM*
C#CCN(C[C@@H]1[C@@H](OC(=O)NCC2CCCCC2)[C@@H](OC(=O)NCC2CCCCC2)Cn2c(=O)n(CCCCCC)c(=O)n21)S(=O)(=O)c1ccc(C)cc1	12%	-2%	?	-12	6.5µM*
O=C(N/N=C/c1ccc(N2CCOCC2)s1)c1ccc(O)cc1	3%	1%	-15%	?	-25%
COc1ccc(-n2nc(C(=O)N3CCCC(C)C3)c3c4ccccc4n(C)c3c2=O)cc1Cl (stereo not drawn)	·	·	16µM*	·	-97%
O=c1cc(NCCc2ccccc2)c2ccccc2o1	-19%	-23%	10µM*	-59*	8.2µM*
O=C1C=C(C2CCCCC2)C(=O)c2ccccc21	1%	2%	21µM*	82	15µM*
N#Cc1cccc(NC(=O)N2CC[C@@]3(CCCNC3)C2)c1	·	·	-90%	·	-14%
COC(=O)c1cc(=O)n(Cc2ccc(F)cc2)c(=NCc2ccc(F)cc2)s1	9%	14%	-3%	2	1%
CCOC(=O)C1CCN(C(=O)C2CCN(c3nn4c(=O)cc(C)nc4s3)CC2)CC1	1%	22%	-15%	5	12%
Cc1oc(-c2cccc(NC(=O)c3ccccn3)c2)nc1CNC(=O)C#Cc1ccccc1	·	·	?	·	23µM*
COc1ccc(-n2c(=O)c(CCC(=O)N3CCN(c4ccccc4O)CC3)nc3ccccc32)cc1	-8%	-2%	26µM*	-29	?
COc1ccc(CCNC(=O)Cn2c(-c3ccc(F)cc3)cc(C(C)=O)c2C)cc1OC	·	·	26µM*	·	21µM*
O=C(Nc1ccc(OC(F)F)cc1)c1nc(SCc2ccccc2F)ncc1Cl	·	·	?	·	13µM*
Cc1cc(NC(=O)C(Cl)c2ccccc2)no1 (stereo not drawn)	?	?	7.3µM*	-83*	?
CCOc1ccc(C(CN2CCOCC2)C(C)=O)cc1OC (stereo not drawn)	10µM*	21µM*	4.1µM*	-117*	4.1µM*
OC(c1ccccc1)C(NCc1ccccc1)c1ccccc1 (stereo not drawn)	-15%	-9%	23µM*	-23	23µM*
Cc1ccc(S(=O)(=O)Nc2ccnc3ccccc23)cc1	-7%	-12%	?	-8	21µM*
